In the library only some 4.1% were active in any assay of this set; here they are far more common.
hcDAF12 agonist: H. contortus DAF-12 activation, primary screen; HEK293 hcDAF-12 lit1-tk-luc reporter, luminescence; 0% DMSO, 100% Δ7-dafachronic acid; activation, % at 6.8 µM; hit rate 1.4% among 370,000;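 active means activation above the mean of all tested compounds plus 3 SD, cut at about 5.5% in these data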
ssDAF12 agonist: activators of S. stercoralis DAF-12 nuclear receptor | activation, % at 6.8 µM | hit rate 1% among 370,000 | HEK293 ssDAF-12/GRIP1 lit1-tk-luc reporter, luminescence; % of 3 µM dafachronic acid response;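 active means activation above the mean over all tested compounds plus 3 SD, cut at about 0.9% in these data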
DAX1 inh-1: inhibits human nuclear receptor DAX1. P51843. HEK293 Gal4-DAX1 luciferase reporter, luminescence. inhibition, % at 6.75 µM. hit rate 0.99% among 340,000;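 active means inhibition above the mean over all tested compounds plus 3 SD, cut at about 4.2% in these data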;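 further: inhibition shows as a rise in luminescence from relieved DAX1 repression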
Target sequence (P51843 207-470 limits assumed): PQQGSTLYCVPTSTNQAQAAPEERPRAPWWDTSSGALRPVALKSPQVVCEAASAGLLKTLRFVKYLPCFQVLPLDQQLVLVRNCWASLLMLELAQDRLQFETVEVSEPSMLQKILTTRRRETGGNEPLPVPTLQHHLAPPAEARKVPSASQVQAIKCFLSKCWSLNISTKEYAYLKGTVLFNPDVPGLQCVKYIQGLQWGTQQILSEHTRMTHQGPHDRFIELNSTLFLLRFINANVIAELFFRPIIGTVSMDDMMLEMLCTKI
hgDAF12 agonist: activates the H. glycines DAF-12 receptor ligand-binding domain; HEK293 GAL4-hgDAF12 UAS-luciferase reporter, agonist luminescence; normalized to butyrate control; hit rate 1.8% among 370,000; activation, % at 6.8 µM; AID 687014;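 active means activation above a cutoff set at the mean of all screened compounds plus 3 SD, cut at about 10% in these data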
DAX1 inh-2: inhibitors of DAX1 repression of SF-1 activated StAR promoter. HEK293T StAR-luciferase reporter, SF-1/DAX-1 repression relief. inhibition, % at 6.8 µM. hit rate 1.1% among 370,000. AID 652010;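 active means inhibition above the mean over all tested compounds plus 3 SD, cut at about 3.6% in these data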;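 further: higher inhibition means more luminescence from relief of DAX-1 repression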
Hits are given with their value.

Cc1ccc(C(=O)C(OC(=O)CCC(=O)Nc2cccc(C)c2)c2ccccc2)cc1 (configuration not stated) was read as hcDAF12 agonist inactive, ssDAF12 agonist inactive, DAX1 inh-1 4.7, hgDAF12 agonist inactive and DAX1 inh-2 inactive.
COc1cccc(/C=C2\CC3(OC(=O)c4cccc(F)c4)CCCN2C3)c1 (configuration not stated) was read as hcDAF12 agonist inactive, ssDAF12 agonist inactive, hgDAF12 agonist inactive and DAX1 inh-2 inactive.
`Cc1cc(Oc2ccc(=O)n(C)n2)nc(SCc2ccccc2)n1` gave hcDAF12 agonist inactive, ssDAF12 agonist inactive, DAX1 inh-1 inactive, hgDAF12 agonist inactive and DAX1 inh-2 inactive.
Screening Cc1ccc(S(=O)(=O)c2ccc(NC(=O)c3c(F)cccc3F)cc2)cc1 returned hcDAF12 agonist inactive, ssDAF12 agonist inactive, DAX1 inh-1 inactive, hgDAF12 agonist inactive and DAX1 inh-2 inactive.
CC(C)c1cc(C(=O)N2CCCC(Nc3ccc(F)cc3)C2)n[nH]1 (configuration not stated) was read as hcDAF12 agonist inactive, ssDAF12 agonist inactive, DAX1 inh-1 inactive, hgDAF12 agonist inactive and DAX1 inh-2 inactive.
`Cc1nc2ccc(NC(=O)CCS(=O)(=O)c3ccccc3)cc2s1` gave hcDAF12 agonist inactive, ssDAF12 agonist inactive, DAX1 inh-1 5.2, hgDAF12 agonist inactive and DAX1 inh-2 inactive.
For CC(C)(C)c1csc(NC(=O)Nc2ccccc2)n1 the results were hcDAF12 agonist inactive, ssDAF12 agonist inactive, DAX1 inh-1 inactive, hgDAF12 agonist 12 and DAX1 inh-2 inactive.
For CC(c1ccccn1)N(Cc1ccco1)C(=S)Nc1cccc(F)c1 (configuration not stated) the results were hcDAF12 agonist inactive, ssDAF12 agonist inactive, DAX1 inh-1 inactive, hgDAF12 agonist inactive and DAX1 inh-2 inactive.
Screening CCc1ccc(-c2nc(CS(=O)CC(=O)O)c(C)o2)cc1 (configuration not stated) returned hcDAF12 agonist inactive, ssDAF12 agonist inactive, DAX1 inh-1 inactive, hgDAF12 agonist 12 and DAX1 inh-2 inactive.
For COc1ccc(/[N+]([O-])=C/c2ccoc2)cc1 the results were hcDAF12 agonist inactive, ssDAF12 agonist inactive, DAX1 inh-1 inactive, hgDAF12 agonist 11 and DAX1 inh-2 inactive.
`CC(=C/c1ccccc1)/C=N/n1c(C)n[nH]c1=S` gave hcDAF12 agonist inactive, ssDAF12 agonist inactive, DAX1 inh-1 4.7, hgDAF12 agonist inactive and DAX1 inh-2 inactive.
For Cc1ccccc1NC(=O)CSc1nnc2ccc(-c3cccnc3)nn12 the results were hcDAF12 agonist inactive, ssDAF12 agonist inactive, DAX1 inh-1 inactive, hgDAF12 agonist inactive and DAX1 inh-2 inactive.
Screening O=C(CCc1ccccc1)N[C@H]1[C@@H](O)CCC[C@]12C(=O)N(Cc1ccccc1)c1ccccc12 returned hcDAF12 agonist inactive, ssDAF12 agonist inactive, hgDAF12 agonist inactive and DAX1 inh-2 inactive.
Screening Cc1cccc(NC(=O)C(=O)NCc2ccccn2)c1 returned hcDAF12 agonist inactive, ssDAF12 agonist inactive, DAX1 inh-1 4.3, hgDAF12 agonist inactive and DAX1 inh-2 inactive.
C=CCc1cccc2cc(C(=O)Nc3ccccc3C(=O)O)c(=O)oc12 was read as hcDAF12 agonist inactive, ssDAF12 agonist inactive, hgDAF12 agonist inactive and DAX1 inh-2 inactive.
Screening COc1ccccc1OCCSc1nc2ccc([N+](=O)[O-])cc2s1 returned hcDAF12 agonist inactive, ssDAF12 agonist inactive, DAX1 inh-1 inactive, hgDAF12 agonist inactive and DAX1 inh-2 inactive.
O=C(O)c1cc(N/N=C/c2ccncc2)ccc1Cl was read as hcDAF12 agonist inactive, ssDAF12 agonist inactive, DAX1 inh-1 inactive, hgDAF12 agonist inactive and DAX1 inh-2 inactive.
For Nc1ccc(O)c2c1C(=O)c1ccccc1C2=O the results were hcDAF12 agonist inactive, ssDAF12 agonist inactive, DAX1 inh-1 4.4, hgDAF12 agonist inactive and DAX1 inh-2 inactive.
`O=C(Nc1nc2c(s1)CCCC2)c1ccc(Br)s1` gave hcDAF12 agonist 6.2, ssDAF12 agonist inactive, DAX1 inh-1 inactive, hgDAF12 agonist inactive and DAX1 inh-2 inactive.
CCS(=O)(=O)c1ccc2oc(Nc3ccccc3Cl)nc2c1 was read as hcDAF12 agonist inactive, ssDAF12 agonist inactive, DAX1 inh-1 inactive, hgDAF12 agonist 13 and DAX1 inh-2 inactive.
For Cc1[nH]n(-c2ccccc2)c(=O)c1C=NC1CCCCCC1 the results were hcDAF12 agonist inactive, ssDAF12 agonist inactive, DAX1 inh-1 5.5, hgDAF12 agonist inactive and DAX1 inh-2 inactive.
For O=C(O)c1ccc2cccnc2n1 the results were hcDAF12 agonist inactive, ssDAF12 agonist 1.3, DAX1 inh-1 inactive, hgDAF12 agonist inactive and DAX1 inh-2 inactive.
Screening O=C(CCc1nc2ccccc2c(=O)[nH]1)Nc1ccc(F)c([N+](=O)[O-])c1 returned hcDAF12 agonist inactive, ssDAF12 agonist inactive, DAX1 inh-1 inactive, hgDAF12 agonist inactive and DAX1 inh-2 inactive.
Cc1cc(/C=C2/NC(=O)N(Cc3ccccc3F)C2=O)c(C)n1-c1ccccn1 was read as hcDAF12 agonist inactive, ssDAF12 agonist 1.3, DAX1 inh-1 inactive, hgDAF12 agonist inactive and DAX1 inh-2 inactive.
Screening O=C(Nc1cccc(C(F)(F)F)c1)OCCCN1CCC2(CCC(c3ccccc3)CC2)C1=O (configuration not stated) returned hcDAF12 agonist inactive, ssDAF12 agonist inactive, hgDAF12 agonist inactive and DAX1 inh-2 inactive.
Screening O=C(N[C@@H](Cc1ccccc1)C(=O)NCP(=O)(O)OC(Cc1ccccc1)C(=O)O)OCc1ccccc1 (some centres not stated) returned hcDAF12 agonist inactive, ssDAF12 agonist inactive and hgDAF12 agonist inactive.
`O=[N+]([O-])c1cc(Br)c(O)c(/C=N/Nc2nnnn2-c2cccc3ccccc23)c1` gave hcDAF12 agonist inactive, ssDAF12 agonist inactive, DAX1 inh-1 inactive, hgDAF12 agonist inactive and DAX1 inh-2 inactive.
For Fc1ccc(CSc2nnc3ccccn23)c(Cl)c1 the results were hcDAF12 agonist inactive, ssDAF12 agonist inactive, DAX1 inh-1 inactive, hgDAF12 agonist inactive and DAX1 inh-2 4.2.
Screening NNC(=O)CNc1ccccc1Cl returned hcDAF12 agonist inactive, ssDAF12 agonist 1.0, DAX1 inh-1 inactive, hgDAF12 agonist inactive and DAX1 inh-2 inactive.
`O=C(CSc1nnnn1C1CCCC1)NCCc1ccccc1` gave hcDAF12 agonist inactive, ssDAF12 agonist inactive, DAX1 inh-1 5.3, hgDAF12 agonist inactive and DAX1 inh-2 inactive.
For COc1cc(/C=N/NC(=O)c2ccoc2C)ccc1O the results were hcDAF12 agonist inactive, ssDAF12 agonist inactive, DAX1 inh-1 inactive, hgDAF12 agonist 10 and DAX1 inh-2 inactive.
Screening COC(=O)[C@]12C[C@H](CC(=O)NCCCCc3ccccc3)C(=O)N(Cc3ccco3)C1=C[C@H](C(C)C)O[C@@H]2C1CC1 returned hcDAF12 agonist inactive, ssDAF12 agonist inactive, hgDAF12 agonist inactive and DAX1 inh-2 inactive.
Screening O=C(Cc1c[nH]c2ccccc12)Nc1nc2ccccc2[nH]1 returned hcDAF12 agonist inactive, ssDAF12 agonist 1.9, DAX1 inh-1 inactive, hgDAF12 agonist inactive and DAX1 inh-2 inactive.
`CC(=O)NC(Cc1ccccc1)C(=O)OCC(=O)c1ccc(Br)cc1` (configuration not stated) gave hcDAF12 agonist inactive, ssDAF12 agonist inactive, DAX1 inh-1 inactive, hgDAF12 agonist inactive and DAX1 inh-2 inactive.
For O=C(NN1C(=O)C2C(C1=O)C1C=CC2C12CC2)c1cccc(Cl)c1 (configuration not stated) the results were hcDAF12 agonist inactive, ssDAF12 agonist inactive, DAX1 inh-1 5.0, hgDAF12 agonist inactive and DAX1 inh-2 inactive.

Source: PubChem (The Scripps Research Institute Molecular Screening Center)
